Most compounds without a hit are left out; they make up all but 2% or so of the library.
Jurkat viability = cytotoxic compounds reducing Jurkat cell viability. Jurkat E6.1 viability, ATP luminescence, 48 h. inhibition, % at 4 µM. 1.2% of 56,000 active. AID 463;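 active = inhibition above the mean inhibition of all tested compounds plus 3 SD, cut at about 28% in these data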
Her2 expr inh = inhibitors of human Her2 kinase expression. 0.69% of 65,000 active. HER2 level % of control, % at 10 µM. AID 645. SKBR-3 HER2 protein level, AlphaScreen, 18-24 h; hits give low values;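 active = HER2 level under 5% of the carrier-only control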;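 note: 100% = DMSO carrier and 0% = 500 nM PU-H71 HSP90 inhibitor; lower value means stronger loss of Her2 protein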
SKBR3 24h inh = SK-BR-3 proliferation inhibitors; SK-BR-3 viability, CellTiter-Glo ATP luminescence, 24 h; hits give low values; viability, % at 10 µM; 0.47% of 41,000 active; AID 847;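 active = viability at or below the median of all test compounds minus 3 SD, in both replicates if run twice, cut at about 45% in these data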;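 note: 100% = median untreated cell wells and 0% = median positive control drug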
Numbers without * were called inactive; . = not tested or not shown.

SMILES	Jurkat viability	Her2 expr inh	SKBR3 24h inh
O=C(Oc1ccc(Cl)c2cccnc12)N1CCOCC1	0.7	1.0*	63.2
CC1CC(C)CN(CC(=O)N2CCc3[nH]c4ccccc4c3C2)C1 (configuration not stated)	4.7	117.3	42.9*
CCn1c(SCC(=O)N2CCCc3ccccc32)nc2c1c(=O)n(C)c(=O)n2C	-5.9	116.3	88.5
Cc1ccc2c(c1)CCCN2C(=O)c1ccoc1C	21.7	-29.3*	87.0
COc1ccc(N(CC(=O)Nc2cc(Cl)ccc2OC)S(=O)(=O)c2c(C)noc2C)cc1	88.3*	76.1	93.9
Cc1noc(C)c1CSc1nc2sc(C)c(C)c2c(=O)n1C1CCCC1	2.5	100.2	.
Cc1cc2c3nonc3ccc2n1-c1ccccc1	.	105.0	78.8
CCOc1ccc(NC(=O)C2CC(=O)N(CC)C(=Nc3ccc4c(c3)OCO4)S2)cc1 (configuration not stated)	-3.1	49.8	.
COc1ccccc1NC(=O)c1sc2nc(-c3ccco3)ccc2c1N	-11.9	-0.3*	114.3
CCS(=O)(=O)N1Cc2ccccc2CC1C(=O)N1CCN(c2cccc(C)c2C)CC1 (configuration not stated)	4.3	104.2	.
O=S1(=O)C=C(Sc2nnc(-c3ccccc3)o2)c2ccccc21	101.4*	-9.4*	1.4*
O=c1[nH]c(C2CCCN(S(=O)(=O)c3ccccc3)C2)nc2c1nnn2Cc1ccccc1F (configuration not stated)	5.5	53.5	31.2*
CSc1nnc(-c2ccccc2)o1	-9.6	97.2	.
Cc1ccc(/C(O)=C2\C(=O)C(=O)N(CCCN(C)C)C2c2ccccn2)cc1 (configuration not stated)	-1.6	74.5	92.3
Cc1cc(C)c2nc(-c3ccccn3)cc(C(=O)Nc3cc(C)on3)c2c1	-4.0	38.6	53.5
COc1ccccc1CNC(=O)c1cc2sccc2n1C	-5.1	101.1	.
O=C(Nc1ccc2c(c1)OCO2)C1CCN(Cc2cnn(-c3ccccc3)c2-n2cccc2)CC1	.	69.0	.
Cc1ccc(C(c2sc3nc(C)nn3c2O)N2CCN(CCO)CC2)cc1 (configuration not stated)	2.1	71.3	.
O=C(CS(=O)(=O)c1ccccc1)N1CCCCCC1	-1.1	107.5	104.5
CC1CCCCC1NS(=O)(=O)c1ccc(S(=O)(=O)NCc2ccncc2)cc1 (configuration not stated)	91.9*	104.5	94.5
COc1cccc2cc(C(=O)N3CCc4ccccc4C3)c(=O)oc12	-0.1	81.1	.
CCN1C(=O)CC(C(=O)Nc2ccc(F)cc2)SC1=Nc1ccc2c(c1)OCO2 (configuration not stated)	2.7	-27.4*	.
COc1ccc(S(=O)(=O)NCc2ccncc2)cc1OC	21.2	101.6	.
CCn1nnc(-c2ccccc2NC(=O)c2cccc(-n3cnnn3)c2)n1	-5.1	89.1	41.8*
Cc1cccc(N2CCN(C(=O)c3ccncc3)CC2)c1C	60.0*	64.4	104.3
SMILES	Jurkat viability	Her2 expr inh	SKBR3 24h inh
COc1ccc(C(=O)N2CCN(C(=O)c3cc(OC)c(OC)c(OC)c3)CC2)cc1	-7.5	122.6	115.9
c1cnc(-c2nnc3n2CCCCC3)cn1	0.6	-16.0*	.
COc1cc2c(cc1OC)CN(C(=O)c1cc3ccccc3oc1=O)CC2	60.0*	74.4	.
O=C(Nc1nnc(CCN2CCOCC2)s1)C1CCCCC1	-1.3	102.8	86.1
CC1Cc2ccccc2N1C(=O)CSc1nnnn1Cc1ccccc1 (configuration not stated)	-3.4	66.8	63.0
O=C(NCc1cccnc1)c1c[nH]c2cc3c(cc2c1=O)OCCO3	94.4*	61.2	85.1
O=C(Nc1cccc(S(=O)(=O)c2cccc(NC(=O)C3CC3)c2)c1)C1CC1	16.8	57.1	91.8
CCOC(=O)C1=C(N)OC2=C(C(=O)CC(C)(C)C2)C1c1ccco1 (configuration not stated)	-10.2	93.6	91.0
CCOCCCn1c(=N)c(C(=O)Nc2cc(C)on2)cc2c(=O)n3ccccc3nc21	2.8	113.6	.
COc1cc(CO)cc(Br)c1OCc1cccnc1	1.4	166.2	65.6
COc1ccc(CNC(=O)C2CCCN2S(=O)(=O)c2ccc(S(=O)(=O)N(C)C)cc2)cc1 (configuration not stated)	2.0	95.8	33.5*
Cc1c(-c2cccs2)[n+](=O)c2c(n1[O-])CCCCC2	.	155.6	85.8
COC(=O)C(C#N)c1nc2ccccc2nc1N1CCN(Cc2ccc3c(c2)OCO3)CC1 (configuration not stated)	-3.4	66.5	94.2
Cc1cccc(C)c1NC(=O)C(c1ccccc1)N1CCN(C(=O)c2ccco2)CC1 (configuration not stated)	11.4	88.8	89.5
O=C1CC(c2ccc(S(=O)(=O)NCc3ccncc3)cc2)CN1 (configuration not stated)	7.8	.	.

Source: PubChem
